Data from the supplement of paper PMC13380429.

Tested on: Vero E6 infected with SARS-CoV-2
Assay: inhibition of SARS-CoV-2 cytopathic effect; higher = more antiviral protection, active = above 15
Details: 48 h

Measured: inhibition of SARS-CoV-2 cytopathic effect

CCCN(CCC)[C@H]1CCc2cccc(O)c2C1 [8-hydroxy-DPAT]
inactive: 1 nM -1.75% | 8.33 nM 1.08% | 100 nM 1.06% | 833.33 nM -0.13% | 10000 nM -3.59%

Nc1ccc(S(=O)(=O)Nc2ccnn2-c2ccccc2)cc1 [sulfaphenazole]
inactive: 1 nM 2% | 8.33 nM 2.26% | 100 nM 1.62% | 833.33 nM 2.18% | 10000 nM -0.83%

O=C(O[C@@H]1Cc2c(O)cc(O)cc2O[C@@H]1c1cc(O)c(O)c(O)c1)c1cc(O)c(O)c(O)c1 [epigallocatechin-gallate-(-)]
inactive: 1 nM -3.81% | 8.33 nM 2.17% | 100 nM 0.79% | 833.33 nM 1.05% | 10000 nM 0.98%
